From PubChem BioAssay
Pf growth 96h: inhibits malaria parasite growth, 96 h. Potency, µM (series often up to 28.7 µM), inactives show at the highest dose activity change, negative = inhibition, usual class: inhibitors. 320,000 tested, 6.9% active. P. falciparum luciferase reporter growth, 96 h; further: potency means the concentration at half of the fitted maximal effect; on the % scale 0 is the no-effect control and ±100 the full control effect
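Delayed-death screen, second-generation endpoint: infected erythrocytes, 2% hematocrit, 0.05% parasitemia final; 96 hours at 37 C, 5% CO2; luciferase detection reagent; luminescence decrease equals reduced growth.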
Shiga inhibitor: blocks Shiga toxin action in Vero cells; inhibition, % at 38.7 µM; Vero cells, Shiga toxin protein synthesis inhibition reporter; 290,000 tested, 9.2% active; AID 2315; in the data active means inhibition mostly above about 28%, no sharp cut-off; inactive means mostly below about 43%; further: 0% is about no effect
Pf growth 48h: inhibits P. falciparum growth in the first generation, 48 h; P. falciparum luciferase growth in erythrocytes, 48 h; Potency, µM (highest dose often 28.7 µM), without a hit: top-dose activity change, negative = inhibition, hits mostly inhibitors; 310,000 tested, 5.9% active; further: potency means the concentration at half of the fitted maximal effect; on the % scale 0 is the no-effect control and ±100 the full control effect
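Growth was read as firefly luciferase luminescence after a 48 h, 37 C, 5% CO2 exposure of compounds to reporter-bearing P. falciparum cultures (0.1% parasitemia, 2% hematocrit final) in Albumax-supplemented RPMI 1640.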
CHX counter: affects cycloheximide protein synthesis inhibition readout, counter-screen | max response, % | 300,000 tested, 12% active | cell reporter, cycloheximide protein synthesis inhibition counterscreen | AID 2314; in the data active means max response mostly above about 13%, no sharp cut-off; inactive means mostly below about 14%; further: read at 38.3 µM for the half of the compounds with a filed dose; 0% is about no effect
HCMV antiviral: inhibitors of human cytomegalovirus | HFF cells, HCMV-luciferase reporter, 72 h; stronger effect = lower value | activity change, negative = inhibition, % at 57.5 µM | 410,000 tested, 4.5% active; in the data active means activity change below about -60%; inconclusive means no clear call, values can overlap the other calls; inactive means above about -39%; further: on the % scale 0 is the no-effect control and ±100 the full control effect
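Cell-based, HFFs, 1000 cells/well, 16 h 37C; cpds in DMSO + HCMV-luc, MOI 1 PFU/cell; 72 h 37C; OneGlo luminescence after 5 min RT; norm. to buffer vs Salinomycin 10uM.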
An asterisk follows results filed as active; [ ] = another dose, or the depositor's remark. Most compounds without a hit are left out; they make up all but 20% or so of the library. Unless noted, the call rests on the fitted dose curve; in most records, active means well fitted inhibition curve with a large enough effect; inconclusive means small, poorly fitted or top-dose-only effect, or another doubt; inactive means no such curve, though single readings can be large or run the other way.

For NC(=O)C1(c2ccccc2)CCC(=O)N1c1ccccc1 (centres undefined) the results were Pf growth 96h 12.5%, Shiga inhibitor 6.3, Pf growth 48h 0.0%, CHX counter -1.6 and HCMV antiviral 22.9.
CNC(=S)N/N=C/c1c2ccccc2c(Cl)c2ccccc12 was read as Pf growth 96h 10.4µM*, Shiga inhibitor 87.3*, Pf growth 48h 2.62µM*, CHX counter 27.4* and HCMV antiviral -17.1.
Screening Cc1ccc(OCC(=O)NC2CCCC2)c(C)c1 returned Pf growth 96h 0.928µM*, Shiga inhibitor 41.5, Pf growth 48h 35.9%, CHX counter 35.9* and HCMV antiviral 1.2.
Screening CN(C)CCCN(C(=O)c1ccc(C(=O)c2ccccc2)cc1)c1nc2cc3c(cc2s1)OCO3 returned Pf growth 96h -20.1%, Shiga inhibitor -26.9, Pf growth 48h 11.7µM*, CHX counter -12.3 and HCMV antiviral inconclusive.
Screening CCCCCn1nc(C(=O)N2CCc3ccccc32)c2ccccc2c1=O returned Pf growth 96h inconclusive, Pf growth 48h 10.4µM* and HCMV antiviral 0.6.
O=C(NC1CCCCCC1)C1Cc2ccccc2CN1C(=O)c1ccco1 (centres undefined) was read as Pf growth 96h 0.0%, Shiga inhibitor 8.4, Pf growth 48h -12.6%, CHX counter 10.0 and HCMV antiviral -27.3.
`CCOC(=O)c1c(C)nc2sc3c(c2c1-c1ccc(OC)cc1)NC(c1ccccc1)NC3=O` (centres undefined) gave Pf growth 96h 4.15µM*, Shiga inhibitor -20.0, Pf growth 48h 13.1µM*, CHX counter -2.2 and HCMV antiviral 13.2.
`O=C(Cc1ccc(F)cc1)Nc1ccccc1N1CCCC1` gave Pf growth 96h -13.0%, Shiga inhibitor 25.8, Pf growth 48h -16.8%, CHX counter -0.7 and HCMV antiviral 10.6.
For CCCCn1c(C)cc2c(c1=O)[C@H]1O[C@](CCCC)(Cc3c1ccc1ccccc31)O2 the results were Pf growth 96h 6.1%[5.75 µM], Shiga inhibitor inactive, Pf growth 48h -19.9%[5.75 µM] and CHX counter -1.6.
`CC(NCc1ccc2c(c1)OCO2)C(=O)N1CCc2ccccc21` (centres undefined) gave Pf growth 96h 13.7%, Shiga inhibitor -4.7, Pf growth 48h 2.1%, CHX counter -2.6 and HCMV antiviral -7.2.
`Cc1ccc(C)c(NS(=O)(=O)c2ccc(OCC(=O)NCC3CCCO3)cc2)c1` (centres undefined) gave Pf growth 96h -6.3%, Shiga inhibitor 19.1, Pf growth 48h -11.6%, CHX counter -2.2 and HCMV antiviral -23.1.
For Cc1ccc(OCC(=O)c2c[nH]c3ccccc23)c([N+](=O)[O-])n1 the results were Pf growth 96h -13.5%, Shiga inhibitor 80.6*, Pf growth 48h inconclusive, CHX counter 51.2* and HCMV antiviral 13.6.
Screening COc1ccc(NS(=O)(=O)c2cccc(C(=O)NNC(=O)COc3ccccc3)c2)cc1 returned Pf growth 96h 30.3%, Pf growth 48h 77.7% and HCMV antiviral 8.2.
`Cn1c(=O)c2c(nc(CN3CCN(c4ccccc4)CC3)n2Cc2c(F)cccc2Cl)n(C)c1=O` gave Pf growth 96h 5.22µM*, Shiga inhibitor -3.1, Pf growth 48h inconclusive, CHX counter 1.0 and HCMV antiviral -21.2.
Screening Cc1sc2ncnc(N(C)Cc3ccco3)c2c1C returned Pf growth 96h -28.7%, Shiga inhibitor -4.4, CHX counter -3.5 and HCMV antiviral -70.8*.
Screening COc1ccc(O)c(/C=N/N2CCCCC2)c1 returned Pf growth 96h 221.1%, Shiga inhibitor 83.0*, Pf growth 48h 191.9%, CHX counter 53.7* and HCMV antiviral 26.9.
Cc1cc(C(=O)NN=C(CCC(=O)O)c2cccs2)c(C)o1 was read as HCMV antiviral -6.8.
For O=C1Cc2cc(S(=O)(=O)N3CCCCC3)cc3c2N1CCC3 the results were HCMV antiviral -17.6.
`C=CCN1C(=O)C(C)(C)N(C(=O)c2cccc([N+](=O)[O-])c2)c2ccccc21` gave Pf growth 96h 0.0%, Shiga inhibitor 15.4, Pf growth 48h -4.6%, CHX counter -1.4 and HCMV antiviral -30.7.
Cc1occc1C(=O)N1CCN(c2ccccc2)CC1 was read as Pf growth 96h -12.0%, Shiga inhibitor -7.7, Pf growth 48h 13.5%, CHX counter -0.7 and HCMV antiviral -26.8.
`O=c1[nH]c(C2CCCN(S(=O)(=O)c3ccc(F)cc3)C2)nc2c1nnn2Cc1ccccc1` (centres undefined) gave Pf growth 96h 12.5%[5.75 µM], Shiga inhibitor -12.7, Pf growth 48h 13.1µM*, CHX counter -1.0 and HCMV antiviral 41.3.
CCCCOC(=O)c1ccc(Nc2ncnc3[nH]ncc23)cc1 was read as HCMV antiviral -10.9.
